Activity calls are given as the source filed them. Unless noted, no rule for the calls is given here.

A short description of assay [1]: compound effects on lung adenocarcinoma cell viability – A549, calcein-AM fluorescence, 48 h, basal, profiling panel (AID 1162). Also: test concentration not given here. To be noted: higher = more signal.
The nature of assay [2]: compound effects on differentiated 3T3-L1 adipocyte viability – cell-based, 3T3-L1 adipocytes, calcein-AM fluorescence, 48 h, basal, profiling panel (AID 1163). Also: test concentration not given here. The following applies: 3T3-L1 adipocytes viability, higher = more signal.
The nature of assay [3]: compound effects on hepatocellular carcinoma cell viability – HepG2, calcein-AM fluorescence, 48 h, basal, profiling panel (AID 1164). Also: test concentration not given here. To be noted: higher = more signal.
Assay [4] in a line: compound effects on multiple myeloma cell viability – MM1S, calcein-AM fluorescence, 48 h, basal, profiling panel (AID 1165).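 Also: viability of MM1S multiple myeloma cells under basal unstimulated conditions; test concentration not given here.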 The following applies: higher = more signal.
A short description of assay [5]: calcein-AM signal in unstimulated myeloma cells – cell-based, calcein-AM fluorescence, 48 h, PK04 Diversity Set, profiling panel (AID 1166).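 Also: cells grown under basal conditions without added stimulus; test concentration not given here.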 The following applies: RPMI8226 myeloma viability, higher = more signal.
A short description of assay [6]: JC-1 mitochondrial signal, unstimulated HepG2 cells – cell-based, JC-1 fluorescence, 24 h, 100 nL compound, profiling panel (AID 1167). Also: test concentration not given here. The following applies: HepG2 mitochondrial potential, higher = more signal.
The nature of assay [7]: JC-1 mitochondrial signal, unstimulated adipocytes – cell-based, JC-1 fluorescence, 3T3-L1 adipocytes, 24 h, 100 nL compound, profiling panel (AID 1168). Also: test concentration not given here. To be noted: JC-1 mitochondrial fluorescence, higher = more signal, called active from +8 up or from −8 down.
Assay [8] can be described thus: JC-1 mitochondrial signal, unstimulated myeloma cells – cell-based, JC-1 fluorescence, RPMI8226, 24 h, 100 nL compound, profiling panel (AID 1169). Also: test concentration not given here. The following applies: JC-1 mitochondrial potential fluorescence, higher = more signal.
Assay [9] in a line: JC-1 mitochondrial signal, unstimulated MM1S myeloma – cell-based, JC-1 fluorescence, 24 h, 100 nL compound, profiling panel (AID 1170). Also: test concentration not given here. The following applies: MM1S mitochondrial potential, higher = more signal.
The nature of assay [10]: resazurin metabolic signal in A549 cells – cell-based, resazurin fluorescence, 24 h, PK04 Diversity Set, profiling panel (AID 1171). Also: test concentration not given here. To be noted: A549 viability, higher = more signal, called active from +8 up or from −8 down.
Assay [11] can be described thus: resazurin metabolic signal in HepG2 cells – cell-based, resazurin fluorescence, 24 h, PK04 Diversity Set, profiling panel (AID 1172). Also: test concentration not given here. The following applies: HepG2 viability, higher = more signal. (In general: The colour change of resazurin is a common sign of viable cells or microbes.)
Assay [12] in a line: budding yeast growth changes without added modifier – OD600, strain BY4716, 24 h, basal condition, primary screen (AID 1173). To be noted: S. cerevisiae BY4716 growth, OD600, 24 h; higher = more signal, called active from +8 up or from −8 down.
The nature of assay [13]: viability profiling in MM1S myeloma cells – cell-based, resazurin fluorescence, basal, 24 h, PK04 Diversity Set, profiling panel (AID 1174). Also: test concentration not given here. To be noted: higher = more signal, called active from +8 up or from −8 down.
Assay [14] concerns the target Dihydroorotate dehydrogenase (quinone), mitochondrial (Plasmodium falciparum (isolate 3D7)) (UniProt Q08210). The assay can be described thus: inhibition of P. falciparum DHODH – biochemical, C-terminal His tag, absorbance 600 nm, primary screen (AID 1175).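 Also: recombinant parasite enzyme with a five histidine tag at its C terminus; test concentration not given here.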 The following applies: PfDHODH enzyme, DCIP absorbance 600 nm; higher = more signal, called active from +8 up or from −8 down.

Assay [15] is described as follows: inhibition of PAO1 biofilm formation – strain PAO1, LB-PBS medium, absorbance 600 nm, primary screen (AID 1176). Also: test concentration not given here. The following applies: P. aeruginosa PAO1 growth/biofilm, A600, 12 h; higher = more signal.
Assay [16] is described as follows: growth modulation of vineyard yeast isolate – strain RM11-1a, OD600, basal, 24 h, primary screen (AID 1177).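 Also: cultures grown under basal conditions with no added stressor; test concentration not given here.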 To be noted: S. cerevisiae RM11-1a growth, OD600, 24 h; higher = more signal, called active from +8 up or from −8 down.
A short description of assay [17]: growth of efflux-deficient E. coli DRC39 – strain DRC39, OD650, 24 h, E. coli filamentation inducers, primary screen (AID 1178).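 Also: growth measured as culture turbidity by optical density at 650 nm; test concentration not given here.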 To be noted: E. coli DRC39 acrAB, higher = more signal, called active from +8 up or from −8 down.
A short description of assay [18]: growth of efflux-deficient E. coli DRC39 – strain DRC39, OD650, 48 h, E. coli filamentation inducers, primary screen (AID 1179).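 Also: screen aims at cell division blockers that make cells filament.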 The following applies: E. coli DRC39 delta-acrAB growth, higher = more signal, called active from +8 up or from −8 down.
Assay [19] can be described thus: viability profiling in RPMI8226 myeloma cells – cell-based, resazurin fluorescence, basal, 24 h, PK04 Diversity Set, profiling panel (AID 1180).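 Also: RPMI8826 multiple myeloma cell line at 5000 cells per well; test concentration not given here.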 To be noted: higher = more signal.
Assay [20] addresses E3 ubiquitin-protein ligase XIAP (Homo sapiens) (UniProt P98170). In words: small molecules binding XIAP protein – biophysical, small-molecule microarray, fluorescence 635 nm, primary screen (AID 1181).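 Also: score merges 667 nm emission and signal to noise over triplicate slides.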 The following applies: higher = more signal.

Chain of Dihydroorotate dehydrogenase (quinone), mitochondrial (Plasmodium falciparum (isolate 3D7)) (Q08210 whole entry, looked up): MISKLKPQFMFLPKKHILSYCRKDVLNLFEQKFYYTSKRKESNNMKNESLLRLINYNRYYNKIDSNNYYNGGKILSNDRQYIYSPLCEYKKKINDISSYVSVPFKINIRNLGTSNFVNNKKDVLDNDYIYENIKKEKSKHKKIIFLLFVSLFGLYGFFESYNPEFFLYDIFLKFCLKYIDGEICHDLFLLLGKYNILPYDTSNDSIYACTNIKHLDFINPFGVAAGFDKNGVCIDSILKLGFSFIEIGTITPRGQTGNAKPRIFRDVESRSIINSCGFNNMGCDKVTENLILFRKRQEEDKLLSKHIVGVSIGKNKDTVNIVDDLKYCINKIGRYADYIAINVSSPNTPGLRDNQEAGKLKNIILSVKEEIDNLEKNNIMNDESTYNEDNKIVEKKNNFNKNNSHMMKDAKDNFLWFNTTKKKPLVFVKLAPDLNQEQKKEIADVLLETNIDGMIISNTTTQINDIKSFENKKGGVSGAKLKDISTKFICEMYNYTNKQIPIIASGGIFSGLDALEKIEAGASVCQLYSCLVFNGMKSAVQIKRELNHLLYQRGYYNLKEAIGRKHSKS
Chain of E3 ubiquitin-protein ligase XIAP (Homo sapiens) (P98170 whole entry, looked up): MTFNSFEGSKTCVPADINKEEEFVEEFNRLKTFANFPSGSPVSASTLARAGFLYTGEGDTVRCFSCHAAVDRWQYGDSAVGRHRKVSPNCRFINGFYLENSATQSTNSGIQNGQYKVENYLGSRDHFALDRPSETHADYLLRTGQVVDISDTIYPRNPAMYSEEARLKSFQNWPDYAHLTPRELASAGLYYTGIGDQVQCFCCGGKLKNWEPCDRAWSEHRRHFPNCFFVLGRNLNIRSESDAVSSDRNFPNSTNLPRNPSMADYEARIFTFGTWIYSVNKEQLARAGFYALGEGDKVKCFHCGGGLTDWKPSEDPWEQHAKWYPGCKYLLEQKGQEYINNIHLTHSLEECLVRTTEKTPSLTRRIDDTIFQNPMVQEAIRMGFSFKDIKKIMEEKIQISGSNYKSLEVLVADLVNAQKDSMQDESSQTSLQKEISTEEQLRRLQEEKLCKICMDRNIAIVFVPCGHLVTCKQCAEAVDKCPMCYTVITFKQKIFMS

As to `O=C(CCN1CCOCC1)c1cccc(O)c1`, the z-score in [1] is 0.867; in [2], 0.75; in assay [3] it was -0.891; in assay [4] it was -3.16; in assay [5], -1.74; in assay [6], 0.109. For the same compound, the z-score in [7] is -0.163 (inactive); in assay [8], -0.0964; in [9] it was -2.97; in assay [10] it was 0.36 (inactive); in assay [11], 1.19; in assay [12] it was -0.804 (inactive). Further, the z-score in assay [13] was -1.43 (inactive); in [15] it was -0.407 (inactive); in assay [16] it was -1.07 (inactive); in assay [17] it was 0.251 (inactive); in assay [18], 0.737 (inactive); in assay [19] it was -1.6. Besides, the composite z-score in [14] is -1.44 (inactive); in [20], 0.226.
With `CCOC(=O)C1=C[C@@H](CC)N(S(=O)(=O)c2ccc(C)cc2)[C@H]1c1ccccc1`, the z-score in [1] was -0.934; in [2], -0.167; in [3] it was -0.342; in assay [4], -0.922; in assay [5] it was -1.37; in assay [6], -0.378. For the same compound, the z-score in assay [7] was -1.31 (inactive); in assay [8], 0.649; in assay [9] it was -0.894; in [10] it was 1.46 (inactive); in assay [11], -0.203; in assay [12] it was 1.21 (inactive). In addition, the z-score in assay [13] was -0.666 (inactive); in [15] it was 0.325 (inactive); in assay [16], 0.501 (inactive); in assay [17], -0.823 (inactive); in [18], -0.604 (inactive); in assay [19] it was -1.05. Moreover, the figures for the composite z-score in [14] and in [20] were -0.157 (inactive) and 0.289, respectively.
As to `COc1ccc([Si](C)(C)[C@@H]2[C@@H](CC(=O)N3CCC[C@H]3CO)O[C@]3(C(=O)N(C)c4c(Br)cc(C)cc43)[C@H]2C)cc1`, the z-score in assay [1] was 0.49; in assay [2], 0.406; in assay [3], 1.03; in [4], -0.929; in [5] it was -1.04; in assay [6], 1.02. For the same compound, the z-score in [7] is 0.0349 (inactive); in assay [8] it was -0.489; in assay [9], -0.0745; in assay [10], 0.206 (inactive); in assay [11], 0.27; in assay [12] it was -1.62 (inactive). Also, the z-score in [13] is 0.62 (inactive); in [15], 0.331 (inactive); in [16], -1 (inactive); in [17] it was 0.233 (inactive); in assay [18], 0.0205 (inactive); in assay [19], -0.128. Further, the values for the composite z-score in assay [14] and in [20] were -1.88 (inactive) and 0.287, respectively.
Turning to `COc1ccc(CCNC(=O)[C@@]2(Sc3ccc(C)cc3)CC(=O)N(Cc3ccccc3Cl)[C@@H]2c2ccc(CO)cc2I)cc1`, the z-score in assay [1] was 0.507; in [2], -1.07; in assay [3], 0.334; in assay [4], -1.41; in assay [5], -1.54; in assay [6], 0.167. For the same compound, the z-score in [7] is -0.0114 (inactive); in assay [8], -0.474; in assay [9], -1.96; in assay [10], -0.478 (inactive); in assay [11], 0.254; in assay [12], -4.37 (inactive). Besides, the z-score in assay [13] is -2.75 (inactive); in assay [15], 0.379 (inactive); in assay [16], -1.37 (inactive); in assay [17], 0.853 (inactive); in assay [18], 1.36 (inactive); in [19], -1.71. Further, the composite z-score was -0.725 (inactive) in assay [14] and 0.0512 in assay [20].
As for `CCOC(=O)C[C@H]1[C@H](OC(=O)Cc2ccc3c(c2)OCO3)[C@@H](NC(=O)c2ccc(-c3ccccc3)cc2)c2cc(OCCCO)ccc2N1C(=O)c1ccccc1`, the z-score in assay [1] is 1.8; in assay [2] it was 0.127; in [3], 1.66; in assay [4], -0.262; in assay [5] it was 0.0317; in assay [6] it was 3.09. Further, the z-score in assay [7] was -0.288 (inactive); in assay [8], 0.965; in assay [9], -0.0178; in assay [10], 0.328 (inactive); in assay [11], 0.0575; in assay [12] it was 0.188 (inactive). The z-score in assay [13] is 0.106 (inactive); in assay [15], 0.608 (inactive); in assay [16], 0.412 (inactive); in [17] it was 1.02 (inactive); in assay [18], 1.16 (inactive); in assay [19], -0.264. For the same compound, the composite z-score was -0.0887 (inactive) in assay [14] and -0.17 in [20].
Take `CCOC(=O)C[C@H]1[C@H](OC(=O)c2ccccc2-c2ccccc2)[C@@H](NC(=O)c2ccc3ccccc3c2)c2cc(OCCCO)ccc2N1C(=O)c1ccc2ccccc2n1`: the z-score in assay [1] was 0.135; in assay [2] it was 0.487; in [3] it was -0.0645; in [4], -0.957; in assay [5], -0.442; in [6] it was 0.732. Further, the z-score in [7] is 2.16 (inactive); in assay [8] it was -0.337; in [9], -0.615; in [10], 0.735 (inactive); in assay [11] it was 1.33; in [12], 0.682 (inactive). The z-score is 0.288 (inactive) in [13]; -0.271 (inactive) in [15]; 0.876 (inactive) in assay [16]; 0.672 (inactive) in [17]; 0.641 (inactive) in assay [18]; 0.726 in assay [19]. In addition, the figures for the composite z-score in assay [14] and in assay [20] were 0.428 (inactive) and -0.144, respectively.
`N#Cc1ccc(NN2C(C(O)C3CCCCC3)C=CC3C(=O)N(c4ccccc4)C(=O)C32)cc1` (stereo not given): the z-score in assay [1] was -0.669; in assay [2] it was -0.515; in assay [3] it was 0.595; in assay [4], -0.185; in [5], -0.32; in [6], -2.19. For the same compound, the z-score in assay [7] is -2.17 (inactive); in assay [8], 0.234; in assay [9], 0.318; in assay [10] it was -0.609 (inactive); in [11], -0.779; in assay [12], -0.394 (inactive). Moreover, the z-score was -0.668 (inactive) in assay [13]; 1.14 (inactive) in [15]; -0.28 (inactive) in assay [16]; -0.427 (inactive) in assay [17]; -0.673 (inactive) in assay [18]; -0.848 in [19]. The composite z-score in assay [14] is -0.177 (inactive); in assay [20], 0.262.
For `COc1c(C)cc(-c2cc3c(c(-c4ccc(Oc5ccccc5)cc4)n2)[Si](C(C)C)(C(C)C)OC3)cc1C`, the z-score in assay [1] was -0.342; in assay [2], -0.616; in assay [3], 0.285; in assay [4], -0.66; in assay [5], -0.11; in [6] it was -1.3. Further, the z-score in [7] is -0.528 (inactive); in [8], 0.103; in [9], 0.0963; in assay [10], 0.624 (inactive); in [11], -0.566; in [12], 2.09 (inactive). In addition, the z-score is -0.391 (inactive) in assay [13]; 1.18 (inactive) in assay [15]; 1.19 (inactive) in [16]; -0.227 (inactive) in assay [17]; -0.707 (inactive) in assay [18]; -0.155 in assay [19]. Further, the composite z-score in assay [14] was 0.567 (inactive); in assay [20], -0.187.
On to `O=C1O[C@@H](c2ccccc2)[C@@H](c2ccccc2)N2[C@@H](c3ccc(OCCO)cc3)[C@]3(C(=O)Nc4ccccc43)[C@@H](C(=O)Nc3nc4ccccc4s3)[C@H]12`, for which the z-score in assay [1] is -0.328; in [2] it was -0.343; in assay [3], 0.27; in assay [4], -0.829; in [5] it was -1.17; in [6] it was -3.31. Moreover, the z-score in assay [7] was 2.07 (inactive); in assay [8], -1.05; in assay [9], -1.86; in [10] it was -1.4 (inactive); in assay [11] it was -0.489; in assay [12], 0.0135 (inactive). In addition, the z-score in assay [13] was -1.52 (inactive); in assay [15], 3.18 (inactive); in assay [16] it was 1.97 (inactive); in assay [17] it was -0.595 (inactive); in assay [18], 0.29 (inactive); in [19] it was -1.55. Also, the composite z-score was -0.308 (inactive) in [14] and 0.148 in assay [20].

These data come from PubChem BioAssay.
